Results: the supplement of paper PMC8007513
Where a name gives a salt, the structure may show the parent alone. ± gives the standard error. The campaign covered roughly 1,300 compounds. About 75 (6%) showed an effect of 50% or more. This excerpt belongs to a sample that is enriched for strong results.

Tested on: Trichoderma virens ATCC 9645
Assay: growth yield (OD600) relative to untreated control; higher = less growth inhibition
Settings: compound concentration: 100 uM
Summary of the method: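 For each 96-well plate, 100 μl aliquots were prepared with Trichoderma virens ATCC 9645 spores suspended at 15,000 spores ml^−1 in potato dextrose broth. The spores had been harvested from potato dextrose agar plates after 7 days. Library compounds were present at 100 μM final, some wells also receiving a biocide at 200 ng ml^−1, and plates were grown at 30 °C with OD600 read on a BioTek EL800 at 40 h and 72 h. Reported growth, relative to the control lacking both agents, is the mean of duplicate screens.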

C[C@]1(Cn2ccnn2)[C@H](C(=O)O)N2C(=O)C[C@H]2S1(=O)=O [Tazobactam]
growth yield (40 h): 98.96 ± 0.79%
growth yield (72 h): 96.8 ± 1.4%

CC(=O)N[C@@H](CC(=O)N[C@@H](CCC(=O)O)C(=O)O)C(=O)O [Spaglumic acid]
growth yield (40 h): 101 ± 3.5%
growth yield (72 h): 99.5 ± 1.4%

CCOC(=O)C1=C(C)NC(C)=C(C(=O)OC)C1c1cccc([N+](=O)[O-])c1 (stereo not drawn) [Nitrendipine]
growth yield (40 h): 85.6 ± 1.1%
growth yield (72 h): 89.9 ± 3.7%

CC(C)(C(=O)c1cccnc1)c1cccnc1 [Metyrapone]
growth yield (40 h): 91 ± 3%
growth yield (72 h): 88.4 ± 2.6%

C#C[C@]1(OC(C)=O)CC[C@H]2[C@@H]3CCC4=CC(=NO)CC[C@@H]4[C@H]3CC[C@@]21CC (mixture of isomers) [Norgestimate]
growth yield (40 h): 117 ± 3.3%
growth yield (72 h): 112 ± 3.9%

CCn1cc(C(=O)O)c(=O)c2cnc(N3CCNCC3)nc21 [Pipemidic acid]
growth yield (40 h): 94.4 ± 3.5%
growth yield (72 h): 92.7%

COc1ccc(-c2cc(=S)ss2)cc1 [Anethole-trithione]
growth yield (40 h): 76.4 ± 9.1%
growth yield (72 h): 77.5 ± 7.2%

CCCOc1ccccc1-c1nc2[nH]nnc2c(=O)[nH]1 [Zaprinast]
growth yield (40 h): 99.1%
growth yield (72 h): 106 ± 1.1%

CC(Oc1c(Cl)cccc1Cl)C1=NCCN1 (stereo not drawn) [Lofexidine]
growth yield (40 h): 104 ± 1.3%
growth yield (72 h): 105 ± 1.1%

O=c1oc2ccccc2c(O)c1Cc1c(O)c2ccccc2oc1=O [Dicumarol]
growth yield (40 h): 94 ± 0.95%
growth yield (72 h): 92.4 ± 0.94%

Cc1cccc(C)c1NC(=O)CN1CCN(CCCC(c2ccc(F)cc2)c2ccc(F)cc2)CC1 [Lidoflazine]
growth yield (40 h): 95.6 ± 1.3%
growth yield (72 h): 114 ± 3%

Clc1ccc(CCC(Cn2ccnc2)Sc2c(Cl)cccc2Cl)cc1 (stereo not drawn) [Butoconazole nitrate]
growth yield (40 h): 3.49%
growth yield (72 h): 2.31%

CN1[C@@H]2CC[C@H]1C[C@@H](OC(=O)c1c[nH]c3ccccc13)C2 [Tropisetron hydrochloride]
growth yield (40 h): 104 ± 10%
growth yield (72 h): 104 ± 8.6%

CCOC(=O)[C@H](CCc1ccccc1)N[C@H]1CCc2ccccc2N(CC(=O)O)C1=O [Benazepril hydrochloride]
growth yield (40 h): 104 ± 3.5%
growth yield (72 h): 105 ± 2.1%

O=C(NCCN1CCOCC1)c1ccc(Cl)cc1 [Moclobemide]
growth yield (40 h): 102 ± 2.1%
growth yield (72 h): 106 ± 2%

O=C1OCCN1/N=C/c1ccc([N+](=O)[O-])o1 [Furazolidone]
growth yield (40 h): 84.3 ± 7.2%
growth yield (72 h): 87.7 ± 5.9%

NC(N)=Nc1nc(CSCC/C(N)=N/S(N)(=O)=O)cs1 [Famotidine]
growth yield (40 h): 103 ± 1.9%
growth yield (72 h): 101 ± 1.3%

CC(C)[C@H](N)C(=O)OCCOCn1cnc2c(=O)nc(N)[nH]c21 [Valacyclovir hydrochloride]
growth yield (40 h): 102%
growth yield (72 h): 103%

C=CCN1CCCC1CNC(=O)c1cc2nn[nH]c2cc1OC (stereo not drawn) [Alizapride hydrochloride]
growth yield (40 h): 108 ± 4.3%
growth yield (72 h): 109 ± 2.7%

CCCCC(CC)CNC(=N)NC(=N)NCCCCCCNC(=N)NC(=N)NCC(CC)CCCC (stereo not drawn) [Alexidine dihydrochloride]
growth yield (40 h): 1.91 ± 0.32%
growth yield (72 h): 1.89 ± 0.63%

OCCN1CCN(CCCN2c3ccccc3Sc3ccc(C(F)(F)F)cc32)CC1 [Fluphenazine dihydrochloride]
growth yield (40 h): 44 ± 6.2%
growth yield (72 h): 90.3 ± 8.9%

NC[C@@H]1O[C@H](O[C@H]2[C@@H](O)[C@H](O[C@@H]3[C@@H](O)[C@H](N)C[C@H](N)[C@H]3O[C@H]3O[C@H](CO)[C@@H](O)[C@H](O)[C@H]3N)O[C@@H]2CO)[C@H](N)[C@@H](O)[C@@H]1O [Paromomycin sulfate]
growth yield (40 h): 102.6 ± 0.32%
growth yield (72 h): 96.59 ± 0.32%

COc1ccc(C(=O)c2ccccc2O)c(O)c1 [Dioxybenzone]
growth yield (40 h): 22.2%
growth yield (72 h): 45.1 ± 2.7%

CCCCCCCCCCCCCCCC[N+](C)(C)CCN(Cc1ccc(OC)cc1)c1ncccn1 [Thonzonium bromide]
growth yield (40 h): 0%
growth yield (72 h): 0%

CC(C(=O)O)c1cccc(Oc2ccccc2)c1 (stereo not drawn) [Fenoprofen calcium salt dihydrate]
growth yield (40 h): 97.5 ± 10%
growth yield (72 h): 97.7 ± 13%

O=P(O)(O)C(O)(Cn1ccnc1)P(=O)(O)O [Zoledronic acid hydrate]
growth yield (40 h): 108 ± 4.5%
growth yield (72 h): 109 ± 1.6%

CNCC[C@@H](Oc1cccc2ccccc12)c1cccs1 [(R)-Duloxetine hydrochloride]
growth yield (40 h): 99.1 ± 2.9%
growth yield (72 h): 107 ± 3.1%

CN(C)CCCN1c2ccccc2Sc2ccccc21 [Promazine hydrochloride]
growth yield (40 h): 91.33 ± 0.16%
growth yield (72 h): 95.6%

CCC(=O)[C@@]1(C)[C@H](C)C[C@H]2[C@@H]3CCC4=CC(=O)C=C[C@]4(C)[C@H]3[C@@H](O)C[C@@]21C [Rimexolone]
growth yield (40 h): 112 ± 14%
growth yield (72 h): 106 ± 8.3%

COc1ccc(C(=O)c2ccccc2)c(O)c1 [Oxybenzone]
growth yield (40 h): 53.8 ± 4.3%
growth yield (72 h): 62.9%

CC(C(=O)O)c1ccc(-c2ccccc2)c(F)c1 (stereo not drawn) [Flurbiprofen]
growth yield (40 h): 72.9 ± 3%
growth yield (72 h): 86.5 ± 3.9%

COc1ccc2[nH]cc(CCNC(C)=O)c2c1 [Melatonin]
growth yield (40 h): 101%
growth yield (72 h): 97.3%

CCOC1O[C@H]([C@@H](COCc2ccccc2)OCc2ccccc2)[C@H](OCc2ccccc2)[C@H]1O (stereo partly drawn) [Tribenoside]
growth yield (40 h): 90.2 ± 6%
growth yield (72 h): 87.2 ± 6.2%

Cc1ccccc1OCC(O)CO (stereo not drawn) [Mephenesin]
growth yield (40 h): 98 ± 3.3%
growth yield (72 h): 99.5 ± 3.5%

COc1ccnc(C[S+]([O-])c2nc3cc(OC(F)F)ccc3[nH]2)c1OC (stereo not drawn) [Pantoprazole sodium]
growth yield (40 h): 88.2 ± 6.2%
growth yield (72 h): 94 ± 3.8%

CC(C)NC(=N)NC(=N)Nc1ccc(Cl)cc1 [Proguanil hydrochloride]
growth yield (40 h): 110 ± 13%
growth yield (72 h): 109 ± 9%

CN[C@@H]1[C@H](O[C@H]2[C@H](O[C@H]3[C@H](O)[C@@H](O)[C@H](NC(=N)N)[C@@H](O)[C@@H]3NC(=N)N)O[C@@H](C)[C@]2(O)CO)O[C@@H](CO)[C@H](O)[C@H]1O [Dihydrostreptomycin sulfate]
growth yield (40 h): 96.9%
growth yield (72 h): 98%

Nc1ccc(/N=N/c2ccccc2)c(N)n1 [Phenazopyridine hydrochloride]
growth yield (40 h): 21.1 ± 1.4%
growth yield (72 h): 49.4 ± 6.2%

C[C@@H]1C[C@H]2[C@@H]3C[C@H](F)C4=CC(=O)C=C[C@]4(C)[C@@]3(Cl)[C@@H](O)C[C@]2(C)[C@H]1C(=O)COC(=O)C(C)(C)C [Clocortolone pivalate]
growth yield (40 h): 107 ± 4%
growth yield (72 h): 100 ± 5.7%

NC[C@H]1CC[C@H](C(=O)O)CC1 [Tranexamic acid]
growth yield (40 h): 99.75 ± 0.64%
growth yield (72 h): 102.2 ± 0.73%

Cc1onc(-c2ccccc2)c1C(=O)N[C@@H]1C(=O)N2[C@@H]1SC(C)(C)[C@@H]2C(=O)O [Oxacillin sodium]
growth yield (40 h): 111 ± 1.6%
growth yield (72 h): 105 ± 1.4%

Nc1ccc(C(=O)O)c(O)c1 [4-aminosalicylic acid]
growth yield (40 h): 93.1%
growth yield (72 h): 89.36 ± 0.42%

O=c1[nH]c(=O)n([C@H]2C[C@H](O)[C@@H](CO)O2)cc1F [Floxuridine]
growth yield (40 h): 11.1 ± 3.8%
growth yield (72 h): 46.3 ± 9.3%

CC1(C)O[C@@H]2C[C@H]3[C@@H]4C[C@H](F)C5=CC(=O)C=C[C@]5(C)[C@H]4[C@@H](O)C[C@]3(C)[C@]2(C(=O)CO)O1 [Flunisolide]
growth yield (40 h): 100.5 ± 0.48%
growth yield (72 h): 96.5 ± 1.3%

Cc1scc2c1N(C(=O)CN1CCN(C)CC1)c1ccccc1NC2=O [Telenzepine dihydrochloride]
growth yield (40 h): 99.75 ± 0.32%
growth yield (72 h): 103 ± 1.1%

CSc1ccc2c(c1)N(CCC1CCCCN1C)c1ccccc1S2 (stereo not drawn) [Thioridazine hydrochloride]
growth yield (40 h): 53.8 ± 6.2%
growth yield (72 h): 83 ± 2.6%

O=C(NCC(O)CO)c1c(I)c(C(=O)NCC(O)CO)c(I)c(N(CCO)C(=O)CO)c1I (stereo not drawn) [Ioversol]
growth yield (40 h): 101 ± 5.4%
growth yield (72 h): 98.1 ± 2.8%

Cc1ncc(CO)c(CO)c1O [Pyridoxine hydrochloride]
growth yield (40 h): 101.5 ± 0.16%
growth yield (72 h): 103.3 ± 0.52%

CCC(C)n1ncn(-c2ccc(N3CCN(c4ccc(OCC5COC(Cn6cncn6)(c6ccc(Cl)cc6Cl)O5)cc4)CC3)cc2)c1=O (stereo not drawn) [Itraconazole]
growth yield (40 h): 4.77 ± 2.2%
growth yield (72 h): 13.2%

Nc1ncn(C2OC(CO)C(O)C2O)c(=O)n1 (stereo not drawn) [Azacytidine-5]
growth yield (40 h): 89.4 ± 5.9%
growth yield (72 h): 88.4 ± 4.3%

CCC(C)(C)c1ccc(CC(C)CN2C[C@@H](C)O[C@@H](C)C2)cc1 (stereo partly drawn) [Amorolfine hydrochloride]
growth yield (40 h): 4.45 ± 0.32%
growth yield (72 h): 2.94 ± 0.21%

COc1ccc2cc([C@@H](C)C(=O)O)ccc2c1 [(R) -Naproxen sodium salt]
growth yield (40 h): 84.5 ± 7%
growth yield (72 h): 87.2 ± 6.4%

CN(C)[C@@H]1C(O)=C(C(=O)NCNCCCC[C@H](N)C(=O)O)C(=O)[C@@]2(O)C(O)=C3C(=O)c4c(O)cccc4[C@@](C)(O)[C@H]3C[C@@H]12 [Lymecycline]
growth yield (40 h): 82.1 ± 2.7%
growth yield (72 h): 73.83 ± 0.63%

CC(COc1ccccc1)N(CCCl)Cc1ccccc1 (stereo not drawn) [Phenoxybenzamine hydrochloride]
growth yield (40 h): 104 ± 4.6%
growth yield (72 h): 103 ± 4.2%

NC(=O)c1cc[n+](CC2=C(C(=O)[O-])N3C(=O)[C@@H](NC(=O)[C@@H](c4ccccc4)S(=O)(=O)O)[C@H]3SC2)cc1 [Cefsulodin sodium salt]
growth yield (40 h): 95 ± 4.8%
growth yield (72 h): 99.3 ± 3.2%

CC[N+](C)(CC)CCOC(=O)C1c2ccccc2Oc2ccccc21 [Methantheline bromide]
growth yield (40 h): 110 ± 1.8%
growth yield (72 h): 108 ± 1.3%

N#Cc1ccc(C(c2ccc(C#N)cc2)n2cncn2)cc1 [Letrozole]
growth yield (40 h): 103 ± 1.1%
growth yield (72 h): 101.5 ± 0.42%

C/C(=C(\CCOP(=O)(O)O)SC(=O)c1ccccc1)N(C=O)Cc1cnc(C)nc1N [Benfotiamine]
growth yield (40 h): 99.75 ± 0.64%
growth yield (72 h): 96.38 ± 0.1%

CC(C)(C)CC(C)(C)c1ccc(OCCOCC[N+](C)(C)Cc2ccccc2)cc1 [Benzethonium chloride]
growth yield (40 h): 1.75 ± 0.16%
growth yield (72 h): 1.78 ± 0.1%

CC[C@H]1OC(=O)C[C@@H](O)[C@H](C)[C@@H](O[C@@H]2O[C@H](C)[C@@H](O[C@H]3C[C@@](C)(O)[C@@H](O)[C@H](C)O3)[C@H](N(C)C)[C@H]2O)[C@@H](CC=O)C[C@@H](C)C(=O)/C=C/C(C)=C/[C@@H]1CO[C@@H]1O[C@H](C)[C@@H](O)[C@@H](OC)[C@H]1OC [Tylosin]
growth yield (40 h): 95.94 ± 0.32%
growth yield (72 h): 94.2 ± 1.9%

CCc1oc2ccccc2c1C(=O)c1cc(Br)c(O)c(Br)c1 [Benzbromarone]
growth yield (40 h): 40.7 ± 5.7%
growth yield (72 h): 77.8 ± 4.8%

CCN(CC)CCOC(=O)C(c1ccccc1)c1ccccc1 [Adiphenine hydrochloride]
growth yield (40 h): 98.8 ± 7.6%
growth yield (72 h): 96.9 ± 5.5%

CC(=O)CC(c1ccccc1)c1c(O)c2ccccc2oc1=O (stereo not drawn) [Warfarin]
growth yield (40 h): 90.9 ± 3.5%
growth yield (72 h): 89.1 ± 4%

CCCCNc1c(C(=O)OCC)c(C)nc2c1cnn2CC [Tracazolate hydrochloride]
growth yield (40 h): 38.1 ± 16%
growth yield (72 h): 60.5 ± 13%
